From PubChem BioAssay (NCI)
About 79,000 compounds went through this panel and 15% of them were active in at least one assay; those are over-represented in the sample as a whole. Activity calls are given as the source filed them. No stated cut-off is given here; in the data, active means growth inhibition above about 70%; inactive means the rest.

What was measured:
[1] = NCI Yeast Anticancer Drug Screen. Data for the rad50 strain (AID 155);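 further: 0% = growth of vehicle-only cultures of the same strain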; conditions: S. cerevisiae rad50 strain growth inhibition; at 50.0 µM; active compounds read high
Method in brief: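 Growth of the mutant yeast was measured after compound exposure and referenced to vehicle-treated cultures.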

[2] = NCI Yeast Anticancer Drug Screen. Data for the mec2-1 strain (AID 157); conditions: S. cerevisiae mec2-1 strain, at 50.0 µM, active compounds read high
Method in brief: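 Using mec2-1 yeast: add compound, measure growth, express inhibition versus vehicle-treated cultures.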

[3] = NCI Yeast Anticancer Drug Screen. Data for the sgs1 mgt1 strain (AID 161);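 further: 0% = growth of cultures given vehicle only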; conditions: S. cerevisiae sgs1 mgt1 strain, at 50.0 µM, active compounds read high
Method in brief: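 Growth of a repair-deficient yeast mutant was monitored after compound treatment and expressed as inhibition relative to vehicle-treated cultures.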

[4] = NCI Yeast Anticancer Drug Screen. Data for the cln2 rad14 strain (AID 165);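 further: 0% = growth equal to vehicle treated cultures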; conditions: S. cerevisiae cln2 rad14 strain, at 50.0 µM, active compounds read high
Method in brief: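 Yeast strain cln2 rad14, bearing defects in cell cycle control and DNA repair, serves as the test system; values reflect growth inhibition compared with vehicle.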

[5] = NCI Yeast Anticancer Drug Screen. Data for the bub3 strain (AID 167); conditions: S. cerevisiae bub3 mutant strain, at 50.0 µM, active compounds read high
Method in brief: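 Whole-cell yeast assay. The mutant strain was incubated with compounds, and growth inhibition was determined by comparison with vehicle-treated cells.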

[6] = NCI Yeast Anticancer Drug Screen. Data for the mlh1 rad18 strain (AID 175); conditions: S. cerevisiae mlh1 rad18 strain growth inhibition; at 50.0 µM; active compounds read high
Method in brief: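 Steps: expose repair-defective yeast to compound; measure growth; express inhibition against vehicle-treated controls.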

SMILES	growth inhibition [1]	growth inhibition [2]	growth inhibition [3]	growth inhibition [4]	growth inhibition [5]	growth inhibition [6]
Cc1cc(N(CCCCl)CCCCl)ccc1C=Nc1cc(Br)c(O)c(Br)c1	81% (active)	52.4% (inactive)	93.5% (active)	52.5% (inactive)	76.3% (active)	84.9% (active)
CCCCNc1nnc(N)s1	4.65% (inactive)	-24.2% (inactive)	-10.3% (inactive)	-34.5% (inactive)	-2.2% (inactive)	-27.9% (inactive)
COc1cc(N=Nc2cccc(S(=O)(=O)O)c2)ccc1NC(=O)c1ccc(C(=O)Nc2ccc(N=Nc3cccc(S(=O)(=O)O)c3)cc2OC)cc1	3.35% (inactive)	17.4% (inactive)	23% (inactive)	-8.2% (inactive)	-13.8% (inactive)	21.2% (inactive)
COC(=O)C1OC(O[C@H]2CC[C@]3(C)[C@H]4CC=C5[C@@H]6CC(C)(C)CC[C@]6(C(=O)OC6OCC(O)C(O)C6OC6OC(C)C(OC7OCC(O)C(O)C7O)C(OC7OCC(O)(CO)C7O)C6O)[C@H](O)C[C@@]5(C)[C@]4(C)CC[C@H]3C2(C)C)C(O)C(O)C1O (stereo not given in full)	16.1% (inactive)	-10.3% (inactive)	-6.1% (inactive)	34.6% (inactive)	13.6% (inactive)	10.3% (inactive)
C[N+]1(C)CCCC(c2ccccc2)(c2ccccc2)C(O)C1 (stereo not given)	10.8% (inactive)	7.15% (inactive)	11.2% (inactive)	23.4% (inactive)	-2.65% (inactive)	11.9% (inactive)
C=CCOc1ccc(C2C(C(=O)OCC)C(=O)CC(C)(O)C2C(=O)OCC)cc1OC (stereo not given)	-6.25% (inactive)	-11.3% (inactive)	-7.15% (inactive)	-24% (inactive)	1.35% (inactive)	-7.45% (inactive)
CCOC(=O)CN=NNc1ccccc1C(C)=O	21.4% (inactive)	7.45% (inactive)	10.9% (inactive)	-3.3% (inactive)	3.05% (inactive)	38.4% (inactive)
COc1ccc(Nc2ccnc(N)n2)cc1	5.15% (inactive)	-27.4% (inactive)	1.25% (inactive)	-0.35% (inactive)	14.2% (inactive)	-13.2% (inactive)
O=C1CC(N2C(=O)C3C4CCC(O4)C3C2=O)C(=O)N1 (stereo not given)	2.45% (inactive)	18.2% (inactive)	1.3% (inactive)	-0.6% (inactive)	7.95% (inactive)	6.45% (inactive)
O=C(O)Cc1c(-c2ccc([N+](=O)[O-])cc2)c(=O)oc2cc(O)ccc12	28.4% (inactive)	4.15% (inactive)	9% (inactive)	20.1% (inactive)	41% (inactive)	11.7% (inactive)
Cc1nc(Cl)c(C)c(Cl)n1	13.4% (inactive)	-28.6% (inactive)	1.4% (inactive)	5.2% (inactive)	-5% (inactive)	15.9% (inactive)
CO[C@@H]1[C@@H](O)c2ccccc2N1C(C)=O	13.4% (inactive)	1.9% (inactive)	-4% (inactive)	8.15% (inactive)	3.25% (inactive)	20.1% (inactive)
CN(C)c1cccc(/C=C(\C#N)c2ccccc2)c1	2.85% (inactive)	13.8% (inactive)	35.5% (inactive)	28.8% (inactive)	54.1% (inactive)	15.2% (inactive)
Cc1nc(N)nc(CCC(=O)Nc2cccc(C(F)(F)F)c2)c1-c1ccc(Cl)cc1	12.2% (inactive)	-2.9% (inactive)	6.7% (inactive)	7.45% (inactive)	-3.6% (inactive)	11.1% (inactive)
OCn1c2ccccc2c2ccccc21	19.8% (inactive)	0.55% (inactive)	33.7% (inactive)	20.8% (inactive)	35.9% (inactive)	19.8% (inactive)
Cc1cc(Cl)nc(/N=C(\N)Nc2ccc(Cl)c(Cl)c2)n1	-1.95% (inactive)	5.45% (inactive)	-1.05% (inactive)	-11.7% (inactive)	6.1% (inactive)	7.6% (inactive)
CC(C)C(NC(=O)OC(c1ccccc1)c1ccccc1)C(=O)NC(CSC(c1ccccc1)(c1ccccc1)c1ccccc1)C(=O)NCC(=O)OCc1ccccc1 (stereo not given)	4.45% (inactive)	5.75% (inactive)	4.55% (inactive)	-19.1% (inactive)	-10.8% (inactive)	27.2% (inactive)
COc1ccc(N(Cc2ccccc2)c2nn[nH]n2)cc1	13.9% (inactive)	-18.4% (inactive)	-3.3% (inactive)	11.6% (inactive)	-5.6% (inactive)	-19.8% (inactive)
O=[N+]([O-])c1ccc(-c2cc[cH-]c2)cc1.[Fe+2].c1cc[cH-]c1	-4.4% (inactive)	14.2% (inactive)	13.8% (inactive)	3.4% (inactive)	17.8% (inactive)	-0.75% (inactive)
Cc1ccc(N=Cc2ccc3c(c2)OCO3)cc1C	8.05% (inactive)	6.2% (inactive)	9.65% (inactive)	40.6% (inactive)	10.1% (inactive)	29.2% (inactive)

SMILES	growth inhibition [1]	growth inhibition [2]	growth inhibition [3]	growth inhibition [4]	growth inhibition [5]	growth inhibition [6]
Cc1cc(O)c(/C=N/C(=O)NN)c(=O)o1	-40.6% (inactive)	-11.1% (inactive)	-20.1% (inactive)	-22.4% (inactive)	-22.5% (inactive)	-42.5% (inactive)
CC(=O)OC1CCC2(C)C(CCC3C2CCC2(C)C(C(C)=O)CCC32)C1 (stereo not given)	4.25% (inactive)	-9.05% (inactive)	2.35% (inactive)	-11.9% (inactive)	10.4% (inactive)	14.9% (inactive)
CC(=O)OC(=O)C(=O)C(F)C(O)C(C)C (stereo not given)	-16.6% (inactive)	-13.9% (inactive)	-14.2% (inactive)	-10.4% (inactive)	-13.4% (inactive)	7.45% (inactive)
CN1C(=O)N/C(=C\c2ccc(S(=O)(=O)NN)cc2)C1=O	4.05% (inactive)	9.6% (inactive)	24.7% (inactive)	11.7% (inactive)	-18.8% (inactive)	39.2% (inactive)
O=C1NN(c2ccccc2)C(=O)C2C3c4ccccc4C(c4ccccc43)C12 (stereo not given)	2.45% (inactive)	-6.8% (inactive)	0.7% (inactive)	-3.3% (inactive)	-2.4% (inactive)	2.85% (inactive)
CC(C)(C)CC(C(=O)O)[Si](C)(C)C (stereo not given)	-4.55% (inactive)	7.1% (inactive)	-1.65% (inactive)	-1.25% (inactive)	2.9% (inactive)	-9.7% (inactive)
Cc1ccn2nnnc2c1	-8.45% (inactive)	-11.2% (inactive)	-1.2% (inactive)	1% (inactive)	3.45% (inactive)	-17.6% (inactive)
CCCCC(/C=C(/C)C(=O)O)CC (stereo not given)	6.9% (inactive)	1.6% (inactive)	3.9% (inactive)	-1.8% (inactive)	3.3% (inactive)	0.9% (inactive)
O=[N+]([O-])c1ccc2[nH]nc(OCc3ccccn3)c2c1	35% (inactive)	33.4% (inactive)	-23.8% (inactive)	28.1% (inactive)	7.15% (inactive)	20.9% (inactive)
COc1ccc(C(=O)CCN(C)C)cc1	15.6% (inactive)	-5.85% (inactive)	-7.65% (inactive)	-11.3% (inactive)	-7.5% (inactive)	-4.6% (inactive)
CCCCC(O)c1ccc[n+]([O-])c1 (stereo not given)	4.3% (inactive)	-21% (inactive)	0.6% (inactive)	2.95% (inactive)	-3.4% (inactive)	3.95% (inactive)
CCOc1ncc(C[n+]2csc(CCO)c2C)c(N)n1	-4.95% (inactive)	-8.7% (inactive)	8.25% (inactive)	0.8% (inactive)	-19.9% (inactive)	-5.35% (inactive)
O=C(O)/C=C1/CCC(=O)O1	-5.25% (inactive)	-0.2% (inactive)	0.05% (inactive)	10.8% (inactive)	20.1% (inactive)	-0.65% (inactive)
CN(C)c1ccc(C2c3c(oc4ccccc4c3=O)Oc3oc4ccccc4c(=O)c32)cc1	3.8% (inactive)	-0.15% (inactive)	-9.85% (inactive)	5.4% (inactive)	0.35% (inactive)	-17.5% (inactive)
Brc1ccc2nc(-c3ccccc3)c3ccccc3c2c1	-13.7% (inactive)	-0.45% (inactive)	-2.35% (inactive)	-25.4% (inactive)	14.8% (inactive)	-2.65% (inactive)
Cc1cc(C(O)CNCCn2cnc3c2c(=O)n(C)c(=O)n3C)ccc1O (stereo not given)	38.8% (inactive)	-1.95% (inactive)	19.4% (inactive)	25.1% (inactive)	-4.95% (inactive)	12.3% (inactive)
Cn1c(N)cc(=O)n(C)c1=O	22.6% (inactive)	3.95% (inactive)	18% (inactive)	0.1% (inactive)	17.5% (inactive)	27% (inactive)
COc1cccc(C(=O)C(O)c2cccc(OC)c2OC)c1OC (stereo not given)	0.6% (inactive)	-5.45% (inactive)	8.2% (inactive)	0.15% (inactive)	-10.6% (inactive)	-42% (inactive)
CS(=O)(=O)OCC(=O)NCCCCNC(=O)COS(C)(=O)=O	-12.4% (inactive)	2.7% (inactive)	4.55% (inactive)	-29.5% (inactive)	7.45% (inactive)	10.3% (inactive)
CCCCc1ccc(Nc2nc(SC)c3[nH]cnc3n2)cc1	0.85% (inactive)	-17.6% (inactive)	28.9% (inactive)	16.1% (inactive)	29.7% (inactive)	-37.7% (inactive)
